From PubChem BioAssay
Calls of active or inactive are those of the source. Unless noted, how the calls were made is not given here.

Assays:
[1] = resazurin metabolic signal in HepG2 cells – cell-based, resazurin fluorescence, 24 h, PK04 Diversity Set, profiling panel (AID 1172); details: HepG2 viability, higher = more signal
[2] = budding yeast growth changes without added modifier – OD600, strain BY4716, 24 h, basal condition, primary screen (AID 1173); details: S. cerevisiae BY4716 growth, OD600, 24 h; higher = more signal, called active from +8 up or from −8 down
[3] = viability profiling in MM1S myeloma cells – cell-based, resazurin fluorescence, basal, 24 h, PK04 Diversity Set, profiling panel (AID 1174); details: higher = more signal, called active from +8 up or from −8 down;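 further: MM1S multiple myeloma cell line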
[4] = molecular target: Dihydroorotate dehydrogenase (quinone), mitochondrial (Plasmodium falciparum (isolate 3D7)) (UniProt Q08210); assay: inhibition of P. falciparum DHODH – biochemical, C-terminal His tag, absorbance 600 nm, primary screen (AID 1175); details: PfDHODH enzyme, DCIP absorbance 600 nm; higher = more signal, called active from +8 up or from −8 down;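 further: recombinant parasite enzyme with a five histidine tag at its C terminus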
Chain of Dihydroorotate dehydrogenase (quinone), mitochondrial (Plasmodium falciparum (isolate 3D7)) (Q08210 whole entry, looked up): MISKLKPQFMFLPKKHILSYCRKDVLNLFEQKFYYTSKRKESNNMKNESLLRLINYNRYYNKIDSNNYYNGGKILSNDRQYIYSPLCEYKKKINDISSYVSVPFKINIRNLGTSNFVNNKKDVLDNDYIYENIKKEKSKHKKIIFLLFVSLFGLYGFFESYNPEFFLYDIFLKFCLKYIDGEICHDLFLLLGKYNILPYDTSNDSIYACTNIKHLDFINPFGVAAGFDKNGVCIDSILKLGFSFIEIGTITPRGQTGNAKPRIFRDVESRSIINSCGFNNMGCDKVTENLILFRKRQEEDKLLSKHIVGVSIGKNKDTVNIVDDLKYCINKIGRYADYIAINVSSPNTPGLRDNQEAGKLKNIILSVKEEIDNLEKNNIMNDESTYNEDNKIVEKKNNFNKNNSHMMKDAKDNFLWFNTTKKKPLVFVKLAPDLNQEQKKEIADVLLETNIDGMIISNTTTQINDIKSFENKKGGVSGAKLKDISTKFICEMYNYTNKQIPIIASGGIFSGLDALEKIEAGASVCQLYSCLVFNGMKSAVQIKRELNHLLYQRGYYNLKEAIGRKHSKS

[5] = inhibition of PAO1 biofilm formation – strain PAO1, LB-PBS medium, absorbance 600 nm, primary screen (AID 1176); details: P. aeruginosa PAO1 growth/biofilm, A600, 12 h; higher = more signal
[6] = growth modulation of vineyard yeast isolate – strain RM11-1a, OD600, basal, 24 h, primary screen (AID 1177);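 further: cultures grown under basal conditions with no added stressor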; details: S. cerevisiae RM11-1a growth, OD600, 24 h; higher = more signal, called active from +8 up or from −8 down
[7] = growth of efflux-deficient E. coli DRC39 – strain DRC39, OD650, 24 h, E. coli filamentation inducers, primary screen (AID 1178);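 further: growth measured as culture turbidity by optical density at 650 nm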; details: E. coli DRC39 acrAB, higher = more signal, called active from +8 up or from −8 down
[8] = growth of efflux-deficient E. coli DRC39 – strain DRC39, OD650, 48 h, E. coli filamentation inducers, primary screen (AID 1179);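 further: screen aims at cell division blockers that make cells filament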; details: E. coli DRC39 delta-acrAB growth, higher = more signal, called active from +8 up or from −8 down
[9] = viability profiling in RPMI8226 myeloma cells – cell-based, resazurin fluorescence, basal, 24 h, PK04 Diversity Set, profiling panel (AID 1180); details: higher = more signal;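 further: RPMI8826 multiple myeloma cell line at 5000 cells per well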
[10] = molecular target: E3 ubiquitin-protein ligase XIAP (Homo sapiens) (UniProt P98170); assay: small molecules binding XIAP protein – biophysical, small-molecule microarray, fluorescence 635 nm, primary screen (AID 1181); details: higher = more signal;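 further: score merges 667 nm emission and signal to noise over triplicate slides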
Chain of E3 ubiquitin-protein ligase XIAP (Homo sapiens) (P98170 whole entry, looked up, the tested form may be a part): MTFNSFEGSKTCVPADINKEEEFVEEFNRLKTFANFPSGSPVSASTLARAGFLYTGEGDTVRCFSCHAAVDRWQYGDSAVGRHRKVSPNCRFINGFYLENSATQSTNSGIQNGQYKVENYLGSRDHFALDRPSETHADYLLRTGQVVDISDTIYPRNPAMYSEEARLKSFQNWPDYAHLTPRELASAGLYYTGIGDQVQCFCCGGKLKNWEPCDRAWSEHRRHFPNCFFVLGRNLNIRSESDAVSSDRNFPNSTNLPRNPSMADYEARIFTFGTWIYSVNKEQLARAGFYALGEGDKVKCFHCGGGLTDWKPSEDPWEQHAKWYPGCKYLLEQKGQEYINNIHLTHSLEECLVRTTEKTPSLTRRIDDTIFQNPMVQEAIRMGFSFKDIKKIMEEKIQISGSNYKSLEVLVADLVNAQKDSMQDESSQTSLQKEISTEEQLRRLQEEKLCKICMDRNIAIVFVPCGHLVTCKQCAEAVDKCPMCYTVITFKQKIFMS

[11] = system: XIP peptide (Xip251-270) binding; assay: XIP fragment 251-270 binding compounds – biochemical, small-molecule microarray, fluorescence 635/667 nm, 0.1 µg/mL protein, primary screen (AID 1182); details: fluorescent protein binding, 635 nm, higher = more signal, called active from +8 up or from −8 down
[12] = system: XIP peptide (Xip251-270); assay: compounds binding XIP fragment 251-270 – biochemical, small-molecule microarray, fluorescence 635/667 nm, 0.5 µg/mL protein, primary screen (AID 1183); details: fluorescence 635 nm, higher = more signal
[13] = blood-stage malaria parasite viability loss – strain 3D7, DAPI fluorescence, 100 nL, primary screen (AID 1184);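 further: parasites grown inside human red blood cells in medium with human serum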; details: P. falciparum 3D7 growth, 3 d, higher = more signal
[14] = molecular target: Homeobox protein Hox-A13 (Mus musculus) (UniProt Q62424); assay: disruptors of Hoxa13 oligonucleotide interaction – biochemical, fluorescence polarization, labeled oligonucleotide, primary screen (AID 1185); details: Hoxa13:DNA binding, 15 min, higher = more signal, called active from +8 up or from −8 down
Chain of Homeobox protein Hox-A13 (Mus musculus) (Q62424 whole entry, looked up): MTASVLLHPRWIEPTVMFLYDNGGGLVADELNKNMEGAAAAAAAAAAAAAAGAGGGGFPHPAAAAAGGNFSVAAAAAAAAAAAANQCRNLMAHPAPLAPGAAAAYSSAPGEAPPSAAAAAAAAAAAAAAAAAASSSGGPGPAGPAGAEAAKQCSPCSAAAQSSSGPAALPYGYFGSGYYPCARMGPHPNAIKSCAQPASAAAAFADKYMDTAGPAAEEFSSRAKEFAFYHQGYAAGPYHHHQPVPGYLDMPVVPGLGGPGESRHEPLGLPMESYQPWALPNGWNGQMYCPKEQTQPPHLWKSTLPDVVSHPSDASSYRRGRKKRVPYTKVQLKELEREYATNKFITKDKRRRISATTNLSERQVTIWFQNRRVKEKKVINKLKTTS

[15] = blockers of DNA damage checkpoint Chk1 activation – imaging, HeLa, hydroxyurea, phospho-Chk1 antibody, percent positive cells, primary screen (AID 1186); details: hydroxyurea-induced phospho-Chk1 immunofluorescence imaging, higher = more signal
[16] = blockers of DNA damage checkpoint Chk1 activation – imaging, HeLa, hydroxyurea, phospho-Chk1 nuclear intensity, primary screen (AID 1187); details: hydroxyurea-induced phospho-Chk1 immunofluorescence imaging, higher = more signal

Structure (SMILES) | z-score [1] | z-score [2] | z-score [3] | composite z-score [4] | z-score [5] | z-score [6] | z-score [7] | z-score [8] | z-score [9] | composite z-score [10] | composite z-score [11] | composite z-score [12] | z-score [13] | z-score [14] | z-score [15] | z-score [16]
C=CCC(OC(C)=O)[C@@H]1[C@@H](N(Cc2ccc(-c3ccccc3)cc2)C(=O)Cc2ccc(F)cc2)c2cc(OCCCO)ccc2N1C(=O)c1ccc2ccccc2c1 (stereo partly specified) | -0.228 | -0.458 (inactive) | 0.376 (inactive) | 0.683 (inactive) | 0.0885 (inactive) | -0.198 (inactive) | -0.794 (inactive) | -0.397 (inactive) | -0.112 | -0.146 | -0.568 (inactive) | -0.245 | -2.17 | -1.35 (inactive) | 0.295 (inactive) | -0.009 (inactive)
C[N+](C)(C)CCCCCCNC(=O)[C@H]1C[C@H]2C(=O)N[C@@H](Cc3ccccc3)C(=O)N2[C@H]1c1cccc(OCCO)c1 | 0.384 | 0.0938 (inactive) | 0.313 (inactive) | -1.22 (inactive) | 0.255 (inactive) | 0.548 (inactive) | 0.395 (inactive) | 0.551 (inactive) | 0.23 | -0.144 | 0.875 (inactive) | 0.817 | -0.463 | -5.91 (inactive) | 0.685 (inactive) | 0.484 (inactive)
C=C(CCCC)/C(=C/C[C@H](OC(C)=O)c1ccc(OCCO)cc1)c1cnc2ccccc2c1 | 0.846 | -0.0576 (inactive) | -1.42 (inactive) | -3.75 (inactive) | 0.403 (inactive) | -0.476 (inactive) | 0.187 (inactive) | 0.225 (inactive) | 0.228 | -0.312 | 0.578 (inactive) | 0.741 | -2.93 | -4.14 (inactive) | 0.212 (inactive) | -0.34 (inactive)
O=C1NC(=O)C2C1C=CC(C(O)c1ccc(I)cc1)N2Nc1ccccn1 (stereo unspecified) | -1.45 | -0.27 (inactive) | -0.766 (inactive) | 0.309 (inactive) | 1.48 (inactive) | 0.275 (inactive) | -0.062 (inactive) | -0.495 (inactive) | -1.01 | 0.189 | 0.932 (inactive) | 0.457 | 1.04 | -1.85 (inactive) | 0.955 (inactive) | 0.534 (inactive)
O=C1O[C@@H](c2ccccc2)[C@@H](c2ccccc2)N2[C@@H](c3ccc(OCCO)cc3)[C@]3(C(=O)Nc4ccc(C#CC5=CCCCC5)cc43)[C@@H](C(=O)N3CCCCCCC3)[C@H]12 | -0.399 | 0.593 (inactive) | 0.0902 (inactive) | -0.73 (inactive) | 1.77 (inactive) | 0.911 (inactive) | -1.32 (inactive) | 0.0745 (inactive) | 0.152 | 0.642 | 1.43 (inactive) | 0.679 | -2.22 | -15.4 (active) | 0.201 (inactive) | 0.474 (inactive)
O=C1C[C@@](C(=O)NCc2ccccc2)(c2ccc([N+](=O)[O-])cc2)[C@@H](c2ccc(CO)cc2)N1CC12CC3CC(CC(C3)C1)C2 | -1.63 | 0.229 (inactive) | -3.64 (inactive) | 0.59 (inactive) | 1.06 (inactive) | 0.87 (inactive) | -0.202 (inactive) | 0.368 (inactive) | -4.75 | 0.0427 | 1.9 (inactive) | 0.733 | -0.83 | -2.75 (inactive) | -0.714 (inactive) | -0.762 (inactive)
